Pf Dd2 growth: blocks in vitro growth of P. falciparum Dd2 | P. falciparum Dd2 growth, SYBR Green, 72 h | Potency, µM (titrated, usually from 28.9 µM), usual class: inhibitors | actives 4.3% (n = 120,000); active means well fitted inhibition curve with a large enough effect; further: nearly all actives have a fitted effect of over 65% in size
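Infected erythrocytes (Dd2, 0.3% parasitemia, 2.5% hematocrit final) are added to compound in RPMI-1640/Albumax II medium, grown 72 h at 37C in low oxygen, then lysed with saponin/Triton-X containing SYBR Green and read by fluorescence.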
Numbers stand for hits. Many of the other results were omitted from the sample, so hits are more common in it than they were.

What do the screens show for `Cc1c(C(=O)OCCOc2ccccc2)[nH]c2c1C(=O)CC(c1ccc(C(C)(C)C)cc1)C2` (centres undefined)?
Pf Dd2 growth: 4µM

What do the screens show for `O=C(NCc1cccnc1)[C@@H]1C[C@@H](O)CN1C1CCN(C(=O)c2cc(F)ccc2F)CC1`?
Pf Dd2 growth: inactive

Results for C=CCNC(=O)c1cnn2c1CN([S+](=O)([O-])c1cccc(C(F)(F)F)c1)CC2 ?
Pf Dd2 growth: inactive

Results for O=C(NC1CCCN(c2cc(-c3ccccc3)[nH]n2)C1)c1cccc(Br)c1 (centres undefined) ?
Pf Dd2 growth: inactive

How did C=CCC1(CO)CCCN(S(=O)(=O)c2ccccc2F)C1 (centres undefined) do in these assays?
Pf Dd2 growth: inactive

What do the screens show for `COc1cccc([C@H]2CN(C(=O)c3ccc4cc[nH]c4c3)C[C@@H]2N)c1`?
Pf Dd2 growth: inactive

Results for CCC(=O)N1CCC(Cc2ncc(C)n2C2CC2)C1 (centres undefined) ?
Pf Dd2 growth: inactive

What do the screens show for `Fc1ccc(C2Cn3nnc(-c4nc(-c5ccccc5F)no4)c3CO2)cc1` (centres undefined)?
Pf Dd2 growth: inactive

What do the screens show for `CCOc1ccc(C(=O)OCc2cc(=O)n3nc(C4CC4)sc3n2)cc1`?
Pf Dd2 growth: inactive

How did COc1ccc(C(=O)NCC2(COc3ccc(S(C)(=O)=O)cc3)C[C@@H](O)[C@@H](O)C2)cc1 (some centres undefined) do in these assays?
Pf Dd2 growth: inactive

How did CC(C)(C)c1ccc(C(=O)N(Cc2ccc(F)cc2)Cc2ccco2)cc1 do in these assays?
Pf Dd2 growth: inactive

How did O=C1NCC2(CCN(C(=O)c3ccc(Cl)cc3)CC2)Oc2ccccc21 do in these assays?
Pf Dd2 growth: inactive

Results for Cc1ncccc1OC1(C(=O)O)CCN(C(=O)C2CC23CCC3)CC1 (centres undefined) ?
Pf Dd2 growth: inactive

Results for O=C(Nc1ccc2[nH]ccc2c1)c1cnc2c(c1)N([S+](=O)([O-])c1cccnc1)CCC2 ?
Pf Dd2 growth: inactive

Results for CN1CC(c2ccccc2)CC2(CCN(C(=O)CCN3CCCC3=O)CC2)C1 (centres undefined) ?
Pf Dd2 growth: inactive

How did O=C1COC[C@H]([C@H](O)c2ccc(NS(=O)(=O)c3ccc(F)cc3)cc2)N1 do in these assays?
Pf Dd2 growth: inactive

Results for COCC[C@]1(O)CCN(C(=O)CCCc2ccccc2)C[C@H]1C ?
Pf Dd2 growth: inactive

How did CCN(CC)c1ccc2cc(-c3nnc(-c4cccc(Cl)c4)o3)c(=O)oc2c1 do in these assays?
Pf Dd2 growth: inactive

How did COc1ccc(OC)c(NC(=O)CN2C(=O)c3ccccc3Sc3ccc(C(=O)N4CCCC4)cc32)c1 do in these assays?
Pf Dd2 growth: 10µM

What do the screens show for `O=C1COCC2(CN1Cc1c(F)cccc1Cl)CN(c1ccc(C(F)(F)F)cn1)C2`?
Pf Dd2 growth: inactive

Results for O=C(Cn1ccn2nc(-c3ccccc3)c(CO)c2c1=O)Nc1ccccc1 ?
Pf Dd2 growth: inactive

How did O=C(Nc1cccc(F)c1)N[C@@H]1C=C(C(=O)N[C@H]2CCCNC2=O)C[C@@H](O)[C@@H]1O do in these assays?
Pf Dd2 growth: inactive

How did CCN(CC)c1ccc(C(=O)N2CCC(c3c[nH]c4ccccc34)(c3c[nH]c4ccccc34)CC2)cc1 do in these assays?
Pf Dd2 growth: 4µM

Results for CS(=O)(=O)N1CCC(C2CCN(Cc3ccc(Br)o3)C2)CC1 (centres undefined) ?
Pf Dd2 growth: 4.5µM

Results for COc1ccc(Cl)cc1S(=O)(=O)NC1CCc2n[nH]c(=O)n2CC1 (centres undefined) ?
Pf Dd2 growth: inactive

What do the screens show for `Cn1cccc1C(=O)N1CCOCC1CC(=O)N1CCSCC1` (centres undefined)?
Pf Dd2 growth: inactive

Results for Fc1ccc(CN2Cc3[nH]cnc3C[C@H]2c2nc(-c3ccc(F)c(Cl)c3)no2)cc1 ?
Pf Dd2 growth: 11µM

Results for COc1ccc(-c2nc(CSCC(=O)N3CCN(c4ccccc4F)CC3)c(C)o2)cc1 ?
Pf Dd2 growth: 6.3µM

How did COCc1ncc(C)n1CCNC(=O)Cc1cccc(F)c1 do in these assays?
Pf Dd2 growth: inactive

What do the screens show for `O=c1[nH]c(C2CCN(Cc3cccs3)CC2)nc2ccc(F)cc12`?
Pf Dd2 growth: inactive

What do the screens show for `CC(=O)Nc1ccc(S(=O)(=O)N[C@@H]2C=C[C@@H](c3c(C)nn(-c4ccc(C(C)(C)C)cc4)c3C)C2)cc1`?
Pf Dd2 growth: inactive

Results for COc1ccc(-c2n[nH]c3c2C(c2ccccn2)N(C)C3=O)cc1 (centres undefined) ?
Pf Dd2 growth: inactive

What do the screens show for `CCN(CC)S(=O)(=O)N(C)CC1CCCN(CCc2ccccc2OC)C1` (centres undefined)?
Pf Dd2 growth: 2.8µM

What do the screens show for `Cc1ccc(NC(=O)CN2C(=O)NC(c3ccc(Cl)cc3)C3=C2COC3=O)cc1Cl` (centres undefined)?
Pf Dd2 growth: inactive

How did COc1ccc(-c2nnc(C[C@@H]3C[C@@H](C(C)C)[C@H](CNCc4ccncc4)C=C3C)o2)cc1 do in these assays?
Pf Dd2 growth: 4µM

How did COc1ccc2nc3sc(C(=O)Nc4ccccc4F)cc3cc2c1 do in these assays?
Pf Dd2 growth: inactive

Results for O=C(c1ccc2c(c1)N(Cc1ccc(Cl)cc1)C(=O)c1ccccc1S2(=O)=O)N1CCc2ccccc21 ?
Pf Dd2 growth: inactive

How did COCCNc1ncnc2c1CN(c1ccccc1C)C(=O)CN2C do in these assays?
Pf Dd2 growth: inactive

What do the screens show for `COCCn1ccc2c(C3=CCOCC3)nc(-c3cccc4cn[nH]c34)cc21`?
Pf Dd2 growth: inactive

How did O=C1NCCOCCCN(C(=O)NCCc2ccccc2)[C@H]2CCCC[C@@H]12 do in these assays?
Pf Dd2 growth: inactive

Results for COc1cccc(CC(=O)N2CCc3nnc([C@@H]4C[C@@H](O)CN4C(C)C)n3CC2)c1 ?
Pf Dd2 growth: inactive

Results for CNC(=O)CSc1cn(CC(=O)N2CCCCCC2)c2ccccc12 ?
Pf Dd2 growth: inactive

What do the screens show for `CNC(=O)[C@@H]1CN(C(=O)c2ccc(C#N)cc2)C[C@H]1COC`?
Pf Dd2 growth: inactive

How did C[C@H]1CN(C(=O)c2nn(C)c3ccccc23)C[C@@H]1c1nc(-c2cccnc2)no1 do in these assays?
Pf Dd2 growth: inactive

How did O=C1CCN(Cc2ccc(O)cc2)CCCC(c2nc(-c3cccnc3)no2)CCN1 (centres undefined) do in these assays?
Pf Dd2 growth: inactive

What do the screens show for `Cc1nc2ccc(CC(=O)N[C@H](c3ccccn3)C3CC(O)C3)cc2[nH]1` (some centres undefined)?
Pf Dd2 growth: inactive

What do the screens show for `Cc1ccc(NC(=O)N2CCC(CCNC(=O)c3cccc(F)c3)CC2)cc1F`?
Pf Dd2 growth: 12.6µM

How did COc1ccc(CCNc2ncnc3c2CN(c2ccc(C)cc2)C(=O)CN3C)cc1 do in these assays?
Pf Dd2 growth: inactive

How did CC(CNC(=O)c1ccc(CSc2nc3ccncc3n2Cc2ccc(F)cc2)cc1)c1ccccc1 (centres undefined) do in these assays?
Pf Dd2 growth: 4.47µM

Results for O=C(NCc1ccco1)N1CC(n2cc(COc3ccccc3)nn2)C1 ?
Pf Dd2 growth: inactive

How did O=C(NCCc1ccco1)C1CC(=O)N(c2n[nH]c3ccccc23)C1 (centres undefined) do in these assays?
Pf Dd2 growth: inactive

How did c1cc2nc(C3CCN(C4CCCCC4)C3)[nH]c2cn1 (centres undefined) do in these assays?
Pf Dd2 growth: inactive

How did O=C(c1ccc(Cl)nc1)N1CCC2(CC1)CC(Cc1ccccc1)=NO2 do in these assays?
Pf Dd2 growth: inactive

How did Cc1ccc2c(=O)cc(C(=O)Nc3ccc(S(=O)(=O)N4CCCC(C)C4)cc3)oc2c1C (centres undefined) do in these assays?
Pf Dd2 growth: inactive

What do the screens show for `O=C(COc1ccccc1)NCC(=O)N1CCCCCCNC(=O)CC1c1ccccc1` (centres undefined)?
Pf Dd2 growth: inactive

Screening data (PubChem)
